Hit rate of the full screen: of about 330,000 compounds, about 880 (0.27%) were called active. Not shown: some 1% with an inconclusive outcome. The rule behind the calls is not given here. The list is a sample of the results.
Test: beta-lactam sensitization of Mtb H37Rv, H37Rv (AID 434955);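 note: growth measured after seven days incubation then overnight dye step; 0% = bacteria only wells and 100% = bacteria with antibiotic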
Details: M. tuberculosis H37Rv growth with meropenem, percent inhibition, at 25 µM
[1] = measured here: primary screen without meropenem

| Compound | inhibition (stronger effect = higher value) | inhibition [1] |
| --- | --- | --- |
| CC1Sc2ccc(C(=O)NCc3ccccc3Cl)cc2NC1=O (stereo not drawn) | 6.05% (inactive) | 2.96% |
| COc1cc(C2C(C(=O)OCCC#N)=C(C)NC3=C2S(=O)(=O)c2ccccc23)cc(OC)c1OC (stereo not drawn) | 4.16% (inactive) | 1.07% |
| COc1ccc(-c2cc(=O)oc3cc(OC(C)C(=O)Nc4ccc(CN5CCOCC5)cc4)ccc23)cc1 (stereo not drawn) | 98.4% (inactive) | 96.8% |
| CC(Sc1nnc2c(n1)C1CCC2(C)C1(C)C)C(=O)Nc1ccccc1 (stereo not drawn) | -4.99% (inactive) | -6.12% |
| Nn1c(SCC(=O)Nc2ccc3c(c2)CCC3)nnc1C1CC1 | -4.28% (inactive) | -7.87% |
| C/C=C(\C)C(=O)NCCN1C2=NC[C@H](Cc3ccc(O)cc3)N2C[C@@H]1Cc1ccc(OC)cc1 | -14.9% (inactive) | -6% |
| CSCCC(Nc1ccc(S(=O)(=O)N2CCOCC2)cc1[N+](=O)[O-])C(=O)OCC(=O)N(C(C)C)C(C)C (stereo not drawn) | 3.64% (inactive) | 2.01% |
| CCCCC(C(=O)NC(C)(C)C)N(Cc1ccccc1)C(=O)c1snc(C(N)=O)c1N (stereo not drawn) | -2.34% (inactive) | 4.81% |
| Fc1ccc2c(c1)C(c1cccnc1)=NNC(c1cccs1)=N2 | 31% (inactive) | 4.96% |
| Cc1ccc(-c2csc(NC(=O)C3=COCCO3)n2)cc1C | 92.7% (inactive) | 99.3% |
| CN(CC(=O)Nc1ccc(S(=O)(=O)N2CCCC2)cc1)Cc1ccc(Cl)c(Cl)c1 | 1.99% (inactive) | 0.57% |
| C=C(C)c1cccc(C(C)(C)NC(=O)N2CCN(c3ncccn3)CC2)c1 | -9.15% (inactive) | -8.65% |
| O=C1C=C(c2ccnc3cc(Cl)ccc23)C[C@@H](c2ccc3c(c2)OCO3)C1 | 52.4% (inactive) | 50.9% |
| CCc1ccc(/C=N/NC(=O)c2ccc(OC3CCCC3)cc2)s1 | 2.88% (inactive) | 3.87% |
| Cc1ccc(-n2cc(CN(C)Cc3nccn3C)c(-c3cccc(C)c3)n2)cc1 | 98.9% (inactive) | 99.4% |
| O=C(NC(=S)N1CCN(Cc2ccccc2)CC1)c1ccccc1 | 36.8% (inactive) | -3.71% |
| CC(OC(=O)CN1C(=O)C2CCCCC2C1=O)C(=O)Nc1ncc(Cl)cc1Cl (stereo not drawn) | -4.66% (inactive) | 4.44% |
| C/C(Cc1ccccc1)=N\NC(=O)CNC(=O)c1ccccc1Cl | -6.3% (inactive) | 2.92% |
| CCc1cccc(C)c1NC(=O)COC(=O)Cc1ccsc1 | -1.39% (inactive) | 2.58% |
| O=S(=O)(c1ccc(F)cc1)N1CCN=C1SCc1cccc(F)c1 | 9.8% (inactive) | 11.2% |
| NC(=O)C1CCN(C(=O)/C(=C/c2ccco2)NC(=O)c2ccccc2)CC1 | -2.14% (inactive) | -8.97% |
| CCCCNCc1ccc(SC)cc1 | -3.24% (inactive) | -0.62% |
| O=C1CC(=O)Nc2cc(S(=O)(=O)N3CCN(c4cccc(C(F)(F)F)c4)CC3)ccc2N1 | -1.42% (inactive) | 4.41% |
| Cc1ccc(N2C(=O)CC(NCc3ccc4c(c3)OCO4)C2=O)cc1Cl (stereo not drawn) | -7.15% (inactive) | 0.64% |
| COc1cc(NC(=S)N2CCCC(C)C2)cc(OC)c1OC (stereo not drawn) | 0.37% (inactive) | 3.47% |
| CCOc1ccc(NC(=O)C(C)N2C(=O)c3ccccc3C2=O)cc1 (stereo not drawn) | -0.05% (inactive) | 0.73% |
| CC(C)NS(=O)(=O)c1ccc(CCC(=O)N2CCOCC2)cc1 | -4.86% (inactive) | -6.67% |

| Compound | inhibition (stronger effect = higher value) | inhibition [1] |
| --- | --- | --- |
| CC(=O)OCCC(C)C | -5.13% (inactive) | -1% |
| CCOC(=O)c1cn[nH]c1NC(=S)Nc1ccccc1 | -8.22% (inactive) | -3.62% |
| CCCCNC(=O)Cn1nc(C)c(S(=O)(=O)N2CCOCC2)c1C | -4.34% (inactive) | -4.6% |
| Fc1ccc(N2N=C(c3cccs3)CC2c2ccco2)c(F)c1 (stereo not drawn) | 35.4% (inactive) | 9.4% |
| Cc1ccc(N(CC(=O)NC2CCCCC2)C(=O)CCCC(=O)Nc2ccccn2)c(C)c1 | -1.33% (inactive) | -1.01% |
| CCSC1=NCCN1C(=O)c1ccc(S(=O)(=O)N(CC)CC)cc1 | 6.44% (inactive) | 0.45% |
| COc1ccccc1-c1oc2ccccc2c1C#CCCCCO | 10.7% (inactive) | 7.25% |
| CC(C)OC(=O)CN1CCN(c2ccc(Cl)cc2)CC1 | -3.97% (inactive) | -7.14% |
| O=C(Nc1cccnc1)c1noc2c1CCCCC2 | 2.93% (inactive) | -8.89% |
| COc1ccc(S(=O)(=O)N2CCCCC2)cc1NC(=O)c1cc([N+](=O)[O-])ccc1N1CCOCC1 | -11.2% (inactive) | -3.23% |
| COC(=O)CC(=O)N1CCN(c2ccc(Cl)c(Cl)c2)CC1 | -8.83% (inactive) | 97.6% |
| Cc1cccc(NC(=O)C(C)N2C(=O)C3C4CC(C(Br)C4Br)C3C2=O)c1 (stereo not drawn) | -22.1% (inactive) | -16.2% |
| CC(C)c1ccc(NC(=O)CCN2C(=O)c3ccc([N+](=O)[O-])cc3C2=O)cc1 | -2.88% (inactive) | -6.43% |
| Cc1nc(COc2cccc(Cl)c2)sc1C(=O)/C=C/N(C)C | -4.65% (inactive) | -0.85% |
| C/C(=N/NC(=O)CSc1ccccn1)c1ccc([N+](=O)[O-])cc1 | -3.17% (inactive) | 6.64% |
| O=C(NC(=O)c1ccccc1)Nc1ccccc1O | 0.65% (inactive) | 3% |
| O=C1[C@@H]2C(c3cccnc3)=NO[C@@H]2C(=O)N1c1ccc(Cl)cc1Cl | -5.66% (inactive) | 0.68% |
| C[C@@H]1C[C@@H]2O[C@H]2/C=C\C=C\C(=O)Cc2c(Cl)c(O)cc(O)c2C(=O)O1 | 29.7% (inactive) | 18.4% |
| CCc1ccc2[nH]c(=O)c(Cc3ccccc3)c(O)c2c1 | -0.83% (inactive) | -2.95% |
| O=C(C1CCCN1S(=O)(=O)c1ccc(Br)cc1)N1CCOCC1 (stereo not drawn) | -1.22% (inactive) | 0.94% |
| Cc1c(NC(=O)C(C)OC(=O)c2cc3c4ccccc4n(C)c3s2)c(=O)n(-c2ccccc2)n1C (stereo not drawn) | 4.17% (inactive) | 3.63% |
| O=C(CSC1CC(=O)N(CCc2ccccc2)C1=O)Nc1ccc(Cl)cc1 (stereo not drawn) | -1.52% (inactive) | -3.81% |
| CCOc1ccc(C(O)Cn2c(=N)n(CCN3CCCCC3)c3ccccc32)cc1 (stereo not drawn) | 8.31% (inactive) | 3.41% |
| O=S(=O)(Nc1ccc(Cl)cn1)c1cnc(Cl)c(Br)c1 | -1.47% (inactive) | -1.06% |
| Cc1cc(NC(=O)OC(C)C)ccc1-c1ccc(NC(=O)OC(C)C)cc1C | 0.85% (inactive) | -5.74% |
| CCNC(=O)CC1C(=O)N(c2ccc(OC)cc2)C(=O)N1CCOC (stereo not drawn) | 7.04% (inactive) | -0.36% |
| COC(=O)Cc1ccc(NC(=S)NCc2ccco2)cc1 | -6.59% (inactive) | 47.6% |

| Compound | inhibition (stronger effect = higher value) | inhibition [1] |
| --- | --- | --- |
| Cc1cccc([C@@H]2[C@@H]3C(=O)N(C)C(=O)[C@@H]3[C@@H]3C(=O)Nc4ccccc4C(=O)N23)c1 | -6.47% (inactive) | -0.42% |
| O=C1c2ccccc2C(=O)N1CCOc1ccc(F)cc1 | -2.05% (inactive) | -1.56% |
| Cn1cc(CCC(=O)N2CCCC(C(=O)c3ccc(C(C)(C)C)cc3)C2)cn1 (stereo not drawn) | 0.49% (inactive) | 4.84% |
| CCSCc1nc(N)nc(NCCc2ccccc2)n1 | 0.44% (inactive) | 4.31% |
| CC(C)(C)C1CCc2c(sc3nc(SCC(N)=O)nc(N)c23)C1 (stereo not drawn) | 99.1% (inactive) | 99.3% |
| Brc1ccc(Nc2c3c(nc4ncnn24)CCC3)cc1 | -0.68% (inactive) | -2.17% |
| O=C(NCC(=O)N1CCN(c2ccccc2O)CC1)c1ccc2ccccc2c1 | 10.4% (inactive) | 3.65% |
| CCN(CCn1cccn1)C(=O)CC1C(=O)NCCN1Cc1cccc(OC)c1OC (stereo not drawn) | -2.12% (inactive) | 0.4% |
| CC(C)CCN1CCN(Cc2cn[nH]c2C2CCCCC2)CC1CCO (stereo not drawn) | -6.26% (inactive) | 2.27% |
| CC(=O)C[C@@H](O)CC(=O)[C@H]1OC(=O)CCCCCCc2ccccc21 | 1.26% (inactive) | -0.35% |
| C[C@H](CO)N1C[C@H](C)[C@@H](CN(C)S(=O)(=O)c2ccc(F)cc2)Oc2c(NC(=O)Nc3ccccc3)cccc2C1=O | 5.19% (inactive) | 4.04% |
| CC1=CC(=O)C=CC1(C)C(Cl)(Cl)Cl (stereo not drawn) | -0.23% (inactive) | 1.78% |
| CCC(C)NCC(=O)Nc1ccc([N+](=O)[O-])cc1C(=O)Nc1ccccc1F (stereo not drawn) | -6.32% (inactive) | 3.29% |
| CC1CC(C)CN(S(=O)(=O)c2cccc(C(=O)N3C(=O)c4cccc(N)c4C3=O)c2)C1 (stereo not drawn) | -7.74% (inactive) | -0.88% |
| Cc1c(C)c(C)c(S(=O)(=O)N2CCC3(CC2)OCCO3)c(C)c1C | -2.23% (inactive) | -3% |
| C[C@H]1CN([C@@H](C)CO)C(=O)Cc2cc(NS(C)(=O)=O)ccc2O[C@@H]1CN(C)CC1CC1 | -11.2% (inactive) | 2.75% |
| Cc1ccc2nc(-c3ccc(NC(=O)CN(C)S(=O)(=O)c4ccccc4)cc3)sc2c1 | 11.9% (inactive) | 3.33% |
| CCOC(=O)c1ccc(NC(=O)c2ccc(NC(=O)C3CCCO3)cc2)cc1 (stereo not drawn) | 79.3% (inactive) | 83.3% |
| CCn1c(/C=N/NC(=O)c2ccc(OC)cc2)nc2ccccc21 | 99.1% (inactive) | 99.4% |
| O=C(Nc1ccc(F)cc1F)N1CCCN(CCOc2ccccc2)CC1 | -1.99% (inactive) | -0.11% |
| CSc1sc(C(=O)NNC(=O)c2ccc(Cl)cc2)c2c1C=CCC2 | -5.38% (inactive) | 4.57% |
| Cc1oc2c(F)c(F)c(F)c(F)c2c1S(=O)(=O)Nc1cccc(C(F)(F)F)c1 | 5.72% (inactive) | 5.66% |
| Cc1ccc(NC(=O)c2nc[nH]c2C(=O)N2CCCCC2)c(C(=O)c2ccccc2)c1 | 9.07% (inactive) | 12.6% |
| O=C1NC(c2ccccc2)CCC1(Cl)Cl (stereo not drawn) | 0.94% (inactive) | 1.7% |
| COc1ccc(C)cc1NC(=O)C(OC(=O)c1cccc(S(=O)(=O)N(C)c2ccccc2)c1)c1ccccc1 (stereo not drawn) | -1.94% (inactive) | 9.6% |

Reference: PubChem BioAssay AID434955 (Southern Research Specialized Biocontainment Screening …, 2010)
